BJeLR lethal: BJeLR cell viability loss; inhibition, % (concentration not given with the values); BJeLR (HRASV12) viability, CellTiter-Glo ATP luminescence, 48 h; actives 0.17% (n = 300,000); in the data active = inhibition above about 50%
CCHF vOTU inh-1: blocks the CCHF virus ovarian tumor domain protease | actives 0.55% (n = 370,000) | inhibition, % at 11.5 µM | CCHFV vOTU protease, Pep-AMC fluorescence; also: 0% = vehicle wells with enzyme and 100% = no enzyme wells
Yp Topo-I inh: blocks Yersinia pestis topoisomerase I activity; Y. pestis Topo-I cleavage product accumulation, plate reader; activity, % at 10 µM; AID 504884; actives 0.064% (n = 360,000); in the data active = activity above about 50%, passing the limit was not always enough
Mtb BioA inh: inhibitors of Mycobacterium tuberculosis BioA enzyme. purified M. tuberculosis BioA enzyme, plate reader. inhibition, % at 9.99 µM. actives 0.096% (n = 360,000); in the data active = inhibition above about 40%
RecA splice inh: blocks M. tuberculosis RecA intein splicing. P9WHJ3. cell-free RecA intein splicing, fluorescence. inhibition, % (concentration not given with the values). actives 0.75% (n = 290,000). AID 2221; in the data active = inhibition above about 30%;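 also: 0% = vehicle wells and 100% = reference inhibitor control wells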
Target sequence (P9WHJ3 whole entry, looked up, canonical isoform): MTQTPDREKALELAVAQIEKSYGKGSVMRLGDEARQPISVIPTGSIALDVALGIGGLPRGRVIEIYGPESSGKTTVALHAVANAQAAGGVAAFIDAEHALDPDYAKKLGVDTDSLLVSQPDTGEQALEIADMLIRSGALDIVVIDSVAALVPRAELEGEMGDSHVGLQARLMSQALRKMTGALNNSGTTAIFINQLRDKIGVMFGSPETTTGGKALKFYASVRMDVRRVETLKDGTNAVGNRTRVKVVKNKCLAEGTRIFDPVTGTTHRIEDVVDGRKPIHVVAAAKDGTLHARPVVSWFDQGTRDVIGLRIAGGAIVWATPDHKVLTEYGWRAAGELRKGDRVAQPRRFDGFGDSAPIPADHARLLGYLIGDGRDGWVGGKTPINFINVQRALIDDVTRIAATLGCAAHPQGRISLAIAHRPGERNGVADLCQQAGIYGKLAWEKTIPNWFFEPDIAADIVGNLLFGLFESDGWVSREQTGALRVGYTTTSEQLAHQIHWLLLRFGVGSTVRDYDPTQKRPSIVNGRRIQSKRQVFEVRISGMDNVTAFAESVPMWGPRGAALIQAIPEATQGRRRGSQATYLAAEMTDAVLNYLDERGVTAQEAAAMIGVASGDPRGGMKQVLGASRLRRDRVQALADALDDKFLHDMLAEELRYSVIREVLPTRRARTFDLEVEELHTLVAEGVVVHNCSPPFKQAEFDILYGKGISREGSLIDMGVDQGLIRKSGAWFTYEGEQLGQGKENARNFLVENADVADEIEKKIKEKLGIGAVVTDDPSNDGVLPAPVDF
Mtb betalactam: beta-lactam sensitization of Mtb H37Rv | M. tuberculosis H37Rv growth with meropenem, percent inhibition | inhibition, % at 25 µM | actives 0.27% (n = 330,000) | AID 434955; call rule not given here;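 also: growth measured after seven days incubation then overnight dye step; 0% = bacteria only wells and 100% = bacteria with antibiotic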
CCHF vOTU inh-2: confirmation of CCHF virus vOTU protease inhibitors; shares compounds with CCHF vOTU inh-1; Recombinant CCHFV vOTU, Pep-AMC fluorescence; inhibition, % at 11.5 µM; actives 17% (n = 1,900)
Starred values were filed as active, the others as inactive; nt = no result shown; ! = a repeat was not active. Shown are actives, neighbours in structure and some others; about 1.1% of the full set was active somewhere. Rule as the data show it, unless noted: active = inhibition above about 30%; inactive = the rest.

SMILES	BJeLR lethal	CCHF vOTU inh-1	Yp Topo-I inh	Mtb BioA inh	RecA splice inh	Mtb betalactam	CCHF vOTU inh-2
OC[C@H]1[C@@H](c2ccc(C#CC3(O)CCCC3)cc2)[C@@H]2CN(Cc3ccccc3F)CCCCN12	nt	nt	nt	3	nt	nt	nt
CC(C)(C)c1ccc(SCCc2ccccn2)cc1	-3	-4	-4	nt	8	-7	nt
CO[C@H]1CC[C@H]2CCN(C)C(=O)[C@H](C)N(C)C(=O)c3cccc(C#N)c3OC[C@H]1O2	nt	nt	nt	0	nt	nt	nt
N#CC1=C(S)N(c2ccccc2)C(c2ccc(-c3ccc(Cl)c(Cl)c3)o2)NC1=O (stereo unspecified)	9	47*	12	nt	20	90	30*
Cc1c(CN(C)C)c2c(n1C)C(=O)c1ccc(Br)cc1-2	-8	-17	-15	1	2	44	nt
CCCCCCCCN1C(=O)[C@H](CC(=O)N2CCN(C(=O)OCC)CC2)C[C@@]2(C(=O)OC)CC(C)(C)CC=C12	nt	32*	nt	nt	nt	nt	22
Cc1ccc(NC(=O)C(c2ccccc2)N2CCN(CC(=O)N3CCOCC3)CC2)cc1 (stereo unspecified)	nt	34*	-9	0	nt	1	-7
Cc1noc(C)c1S(=O)(=O)Nc1ccc2c(c1)C(=O)N([C@H](C)CO)C[C@H](C)[C@@H](CN(C)Cc1ccncc1)OCCCC[C@@H](C)O2	nt	nt	nt	-2	nt	nt	nt
C[C@@H]1CN([C@H](C)CO)S(=O)(=O)c2ccc(-c3cccc(C#N)c3)cc2O[C@H]1CN(C)C	nt	nt	nt	-1	nt	nt	nt
O=C(COC(=O)c1ccc([N+](=O)[O-])s1)Nc1ccc(Cl)cn1	-1	41*	-10	nt	nt	98	51*
CCOc1ccc(NS(=O)(=O)c2ccc(Cl)c(N=Nc3c(O)[nH]c(=S)[nH]c3=O)c2)cc1Br	nt	33*	-18	2	nt	nt	3
c1ccc2c(c1)OCC(c1csc3ncnc(N4CCOCC4)c13)O2 (stereo unspecified)	-9	-18	9	nt	3	-1	nt
S=C(Nc1ccc2nsnc2c1)N1CCCCC1	nt	96*	9	nt	nt	2	-15
C[C@@H]1CN([C@H](C)CO)C(=O)c2ccccc2-c2ccccc2CO[C@H]1CN(C)C(=O)[C@H](C)c1ccccc1	nt	nt	nt	1	nt	nt	nt
CC(=O)c1ccc(NC(=O)Cc2ccsc2)cc1	-12	-11	2	2	nt	-6	nt
C[C@@H]1CN([C@@H](C)CO)C(=O)c2cc(NC(=O)Nc3cccc4ccccc34)ccc2O[C@H]1CN(C)S(=O)(=O)c1ccc(Cl)cc1	nt	nt	nt	-1	nt	nt	nt
C[C@@H]1CN([C@@H](C)CO)S(=O)(=O)c2ccc(-c3ccc(F)cc3)cc2O[C@H]1CN(C)S(C)(=O)=O	nt	nt	nt	3	nt	nt	nt
O=c1[nH]c2cc3ccccc3cc2nc1-c1nnnn1C1CCCC1	nt	30*	nt	nt	nt	nt	11
COc1cccc(NC(=O)N(C)C[C@@H]2Oc3ncc(C#Cc4ccc(F)cc4)cc3C(=O)N([C@H](C)CO)C[C@H]2C)c1	nt	nt	nt	-1	nt	nt	nt
COCCn1c(-c2ccc(Cl)cc2)cnc1SCC(=O)NCCc1ccc(OC)c(OC)c1	-3	30*	22	nt	2	2	-16
Cc1ccc(C(O)c2ncc(-c3ccc(F)cc3)[nH]2)c(C)c1 (stereo unspecified)	nt	31*	-4	-1	nt	nt	-22
Cc1cc(C)nc(OC(=O)c2c(Cl)cc(Cl)cc2Cl)n1	-10	-1	12	nt	9	2	nt
C[C@H]1CN([C@@H](C)CO)C(=O)c2cccc(NC(=O)Nc3ccc(F)cc3)c2O[C@H]1CN(C)S(C)(=O)=O	nt	nt	nt	0	nt	nt	nt
Cc1[nH]oc(=O)c1N=Nc1c(Cl)cccc1Cl	-14	36*	3	nt	-2	68	-4
COc1ccccc1CNC(=O)C[C@@H]1C=C[C@@H](NC(=O)CC2CC2)[C@@H](CO)O1	nt	nt	nt	-3	nt	nt	nt
SMILES	BJeLR lethal	CCHF vOTU inh-1	Yp Topo-I inh	Mtb BioA inh	RecA splice inh	Mtb betalactam	CCHF vOTU inh-2
COC(=O)CC1OCC=C2CN3CCC45C6=CC(=O)C(=O)C([N+](=O)[O-])=C6NC4C1C2CC35 (stereo unspecified)	nt	64*	-1	1	nt	nt	23
Cc1ccc(S(=O)(=O)N(C)C[C@H]2OCCCC[C@H](C)Oc3ccc(NC(=O)Nc4c(C)noc4C)cc3C(=O)N([C@H](C)CO)C[C@@H]2C)cc1	nt	nt	nt	0	nt	nt	nt
C=CCOC(=O)c1cc(-c2ccc(/C=C3\C(=O)NC(=O)C(C#N)=C3C)o2)ccc1Cl	nt	33*	-19	7	nt	nt	28
S=C(Nc1ccc(Cl)c(Cl)c1)N1CCCC1	5	9	1	1	1	-1	nt
CCCCCCN1C[C@H](O)[C@@H](n2cc(-c3ccc(F)cc3)nn2)C[C@@H]1c1ccccc1	nt	33*	13	-2	nt	nt	-9
CC(C)C[C@H](NC(=O)c1[nH]cnc1C(=O)N[C@@H](C)C(=O)OCc1ccccc1)C(=O)OC(C)(C)C	7	30*	15	-1	2	-11	15
Cc1nn(-c2ccccc2)c(Cl)c1/C=C1\SC(=S)NC1=O	-2	6	0	nt	4	10	nt
COc1ccc(CNS(=O)(=O)CCNC(=O)c2ccc(OC)cc2)cc1	-7	31*	-6	-1	-1	-3	-14
CN(C)C(=O)C[C@@H]1CC[C@H](NC(=O)C2CC2)[C@H](CO)O1	nt	nt	nt	-2	nt	nt	nt
COc1cc(OC)c([N+](=O)[O-])cc1/C=N/NC(=O)c1ccncc1	4	34*	7	nt	-2	99	5
OC(c1ccccc1)(c1ccccc1)C1CCN(CCCOc2ccc(C(F)(F)F)cc2)CC1	nt	24	nt	nt	nt	nt	nt
C[C@H](CO)N1C[C@H](C)[C@H](CN(C)C(=O)Nc2ccc(F)cc2)Oc2c(NS(=O)(=O)c3cn(C)cn3)cccc2C1=O	nt	nt	nt	-2	nt	nt	nt
O=C(Nc1cccc(Cl)c1)Nc1ccnc(-c2cccnc2)n1	-3	32*	4	nt	5	12	-20
CC(/C=C1\SC(=S)N(c2ccc(C(=O)O)cc2)C1=O)=C\c1ccccc1	-1	30*	-15	nt	2	6	4
CC(C)(C)C(=O)[C@@H]1[C@@H]2C(=O)N(C3CCCCC3)C(=O)[C@@H]2[C@H]2c3ccccc3C=CN12	nt	33*	6	0	nt	3	13
O=C(CNc1cccc2ccccc12)N/N=C/C(Br)=C/c1ccccc1	-5	82*	-11	0	4	-5	-13
CCCCCCCCN1C(=O)[C@H](CC(=O)N2CCN(C(=O)c3ccco3)CC2)C[C@@]2(C(=O)OC)CC(C)(C)CC=C12	nt	32*	nt	nt	nt	nt	11
CN1c2ccccc2C(C)(C)C12C=Nc1c(cc(N3CCOCC3)c3ccccc13)O2 (stereo unspecified)	13	102*	-8	-2	46*	nt	-16
CC(N)c1csc(Nc2ccc(C(=O)c3ccccc3)cc2)n1 (stereo unspecified)	nt	27	0	-1	nt	nt	nt

Screening results (PubChem BioAssay)
